Assay results: PubChem BioAssay

The compounds below were run against Torsin-1A (Homo sapiens) (UniProt O14656) (assay: small-molecule binders of mutant TOR1A in lysate, primary screen, cell lysate, small-molecule microarray, COS7 lysate, 635/667 nm fluorescence (AID 1150;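 further: score pools 667 nm emission and signal to noise measuring lysate protein binding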)). Conditions: COS7 hTOR1A mutant lysate, 635 nm fluorescence, higher = more signal.
Chain of Torsin-1A (Homo sapiens) (O14656 whole entry, looked up): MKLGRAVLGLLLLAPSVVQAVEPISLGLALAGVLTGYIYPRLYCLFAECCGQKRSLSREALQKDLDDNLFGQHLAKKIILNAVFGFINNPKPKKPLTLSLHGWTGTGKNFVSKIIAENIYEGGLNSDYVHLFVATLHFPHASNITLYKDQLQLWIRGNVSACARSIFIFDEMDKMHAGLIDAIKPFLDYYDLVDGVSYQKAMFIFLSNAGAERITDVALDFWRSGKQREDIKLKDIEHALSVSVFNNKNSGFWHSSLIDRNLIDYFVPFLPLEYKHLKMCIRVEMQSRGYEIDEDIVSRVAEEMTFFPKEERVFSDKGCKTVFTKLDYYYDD
`[N-]=[N+]=Nc1ccccc1[C@@H]1OC(c2ccc(OCCCO)cc2)=N[C@]1(Cc1ccccc1)C(=O)NCc1ccccc1` gave a composite z-score of 1.09.
With `[N-]=[N+]=NCc1ccccc1C[C@@]1(C(=O)N2CCCCC2)N=C(c2ccc(OCCCO)cc2)O[C@@H]1c1ccccc1CN=[N+]=[N-]` the composite z-score was -0.0699.
`O=C1C2C=CC(C(O)c3ccc(I)cc3)N(Nc3ccccc3)C2C(=O)N1c1ccccc1` (stereo not given) was tested, and the composite z-score was 0.36.
`CC(C)C(=C=CC[C@@H](O)c1cccc(OCCO)c1)C[C@@H](O)c1ccccn1` was tested, and the composite z-score was 0.405.
Compound `COC(=O)[C@@]1(Cc2ccccc2CN=[N+]=[N-])N=C(c2ccc(OCCCO)cc2)O[C@H]1c1ccccc1` has a composite z-score of 0.925.
`CCOC(=O)C[C@H]1[C@H](OC(=O)c2cc3ccccc3oc2=O)[C@@H](NC(=O)c2ccc3ccccc3c2)c2cc(OCCCO)ccc2N1C(=O)Cc1ccc(OC)cc1` was tested, and the composite z-score was 0.746.
`COC(=O)[C@@]1(Cc2ccc(OC)cc2)[C@H]2c3cc(C(=O)N4CCCC4)n(Cc4cc(C)n(C)n4)c3C[C@H]2CN1C(=O)c1ccccc1` was tested, and the composite z-score was 0.24.
In the case of `C=C(CCCC)C(=O)CC[C@H](OC(C)=O)c1ccc(OCCO)cc1`, the composite z-score is reported as -0.514.
With `COc1ccc(C(=O)Nc2cccc(CN3C(=O)[C@]4(O[C@H](CCn5cc([C@H](O)c6ccccc6)nn5)[C@@H]([Si](C)(C)c5ccc(OC)cc5)[C@@H]4C)c4ccccc43)c2)cc1` the composite z-score was 0.205.
Compound `COCCOC(=O)N1C(=O)[C@@]2(c3cc(C#CC4=CCCCC4)ccc31)[C@H](C(=O)N1CCCCCCC1)[C@H]1C(=O)O[C@H](c3ccccc3)[C@H](c3ccccc3)N1[C@@H]2c1ccc(OCCO)cc1` has a composite z-score of 0.877.
